Measured values from PMC4336329 (PLoS ONE, 2015).
Hit rate of the full screen: of about 310,000 compounds, about 14,000 (4.5%) showed an effect of 50% or more. The effect is printed as a negative number. The list comes from a sample in which strong results are over-represented; it also holds similar structures and randomly drawn compounds.

The compounds below were run against human ether-à-go-go-related gene (hERG) potassium channel (human, UniProt Q12809) (assay: primary screen, population patch clamp on CHO cells stably expressing hERG; higher = less effect of the substance).
Chain of human ether-à-go-go-related gene (hERG) potassium channel (Q12809 whole entry, looked up): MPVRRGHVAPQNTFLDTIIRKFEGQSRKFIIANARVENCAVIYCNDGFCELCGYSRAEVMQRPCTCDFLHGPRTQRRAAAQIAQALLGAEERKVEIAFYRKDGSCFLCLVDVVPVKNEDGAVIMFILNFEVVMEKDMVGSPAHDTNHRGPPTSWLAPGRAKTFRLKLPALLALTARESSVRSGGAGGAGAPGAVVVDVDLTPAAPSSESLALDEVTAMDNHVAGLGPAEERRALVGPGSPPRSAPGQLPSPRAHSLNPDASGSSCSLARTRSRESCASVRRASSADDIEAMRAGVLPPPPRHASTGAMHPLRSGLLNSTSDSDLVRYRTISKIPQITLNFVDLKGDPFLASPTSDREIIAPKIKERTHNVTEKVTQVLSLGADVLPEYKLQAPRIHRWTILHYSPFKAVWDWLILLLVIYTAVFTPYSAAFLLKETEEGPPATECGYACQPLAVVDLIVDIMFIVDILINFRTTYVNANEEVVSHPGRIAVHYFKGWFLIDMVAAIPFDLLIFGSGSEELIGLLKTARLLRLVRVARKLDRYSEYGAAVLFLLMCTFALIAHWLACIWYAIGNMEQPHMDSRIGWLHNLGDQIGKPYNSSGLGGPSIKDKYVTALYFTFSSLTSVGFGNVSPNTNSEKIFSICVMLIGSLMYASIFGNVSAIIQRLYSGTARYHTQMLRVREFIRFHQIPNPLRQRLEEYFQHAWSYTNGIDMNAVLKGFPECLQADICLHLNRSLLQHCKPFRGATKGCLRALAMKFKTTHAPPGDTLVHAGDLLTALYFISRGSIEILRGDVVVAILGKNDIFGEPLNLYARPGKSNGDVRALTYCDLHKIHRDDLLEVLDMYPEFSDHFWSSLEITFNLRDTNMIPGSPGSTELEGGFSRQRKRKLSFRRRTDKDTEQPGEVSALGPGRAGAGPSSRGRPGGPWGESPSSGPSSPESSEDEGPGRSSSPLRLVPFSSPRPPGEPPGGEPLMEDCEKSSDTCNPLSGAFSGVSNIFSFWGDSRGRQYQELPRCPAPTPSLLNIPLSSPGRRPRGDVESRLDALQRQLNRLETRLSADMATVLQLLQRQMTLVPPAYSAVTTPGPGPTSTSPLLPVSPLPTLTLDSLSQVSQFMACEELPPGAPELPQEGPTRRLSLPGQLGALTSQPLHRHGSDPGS
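Also: peak tail current of the secondary pulse compared with the same well before compound.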

Compound | hERG current change (%, negative = inhibition) at 10uM
COc1ccc(C(CC(=O)N2CCCCC2)c2c(OC)cc(OC)c3c(-c4ccccc4)cc(=O)oc23)cc1 (stereo not shown) | 0.849%
O=c1cc(CSc2nnc(COc3cccc4ccccc34)o2)c2ccccc2[nH]1 | 22.2%
O=C(NCCCN1CCOCC1)/C(=C/c1ccc(F)cc1)NC(=O)c1ccccc1 | -73.5%
Cc1nc2ncnn2c(N2CCCC(C(=O)Nc3ccccc3Br)C2)c1C (stereo not shown) | -60.2%
COc1ccc(NC(=O)C2CCN(c3cnccn3)CC2)cc1OC | 15.5%
Cc1cc(OCCCN2CCCC2)ccc1Cl | -42.9%
O=S(=O)(NC1CCSc2ccccc21)c1ccc(Cl)nc1 (stereo not shown) | -18.1%
O=C(CN1CCN(c2ccccn2)CC1)Nc1ccc(OCc2ccccc2)cc1 | -45.3%
O=C(c1ccc([N+](=O)[O-])cc1)N1CCN(C2=NS(=O)(=O)c3ccccc32)CC1 | -46.2%
COc1cccc(/C=N/n2c(-c3n[nH]c4c3CCC4)n[nH]c2=S)c1OC | 14.1%
OC(CNCCc1ccc(C(F)(F)F)cc1)COc1ccc2ccccc2c1 (stereo not shown) | -46.5%
CC(C)C[C@H](NC(=O)C1(c2ccccc2)CCN(C(=O)OC(C)(C)C)CC1)C(=O)N1CCC[C@H]1C(=O)O | 9.37%
O=C1N=C(N2CCN(c3ccccc3)CC2)S/C1=C\c1ccco1 | -66.1%
Cc1cc(N2CCN(C)CC2)nc2ccc(NC(=O)c3ccc4c(c3)OCO4)cc12 | -62.2%
CCOc1ccc(NC(=O)N2CC=C(n3c(=O)[nH]c4ccccc43)CC2)cc1 | -8.9%
CCOC(=O)C1CCCN(CCC(=O)Nc2ccc(C)cc2)C1.Cl (stereo not shown) | -30.4%
CC(=O)N1CCCc2cc(S(=O)(=O)N3CCCC(C(=O)N4CCN(c5ccccc5)CC4)C3)ccc21 (stereo not shown) | -21.3%
C/C(=N\Nc1nnc2c3ccccc3n(C)c2n1)c1ccc(C)o1 | -52.4%
Cc1sc2nc(CN3CCCC3)nc(N3CCN(S(=O)(=O)c4cccc(F)c4)CC3)c2c1C | -70.1%
Cc1ccc(-n2ncc3c(NCc4ccccn4)ncnc32)c(C)c1 | -7.46%
CC1CCCCN1Cc1c(O)ccc2c(=O)c(-c3ccccc3)coc12 (stereo not shown) | -38.2%
O=C(Cn1c(=O)n(Cc2ccco2)c(=O)c2c3c(sc21)CCCCC3)Nc1ccccc1 | 6.54%

Compound | hERG current change (%, negative = inhibition) at 10uM
CC1(C)CC(=O)C(C=NCCN2CCN(C3CC(=O)N(c4ccc(Br)cc4)C3=O)CC2)=C(O)C1 (stereo not shown) | -19.3%
O=C(c1cc(=O)[nH]c2ccccc12)N1CCN(c2ccccc2)CC1 | 2.12%
COc1ccc(C(=O)CSc2nnc(CN3CCCCC3)n2-c2ccc(F)cc2)cc1OC | 6.33%
COc1ccc(OCc2cc(C(=O)NCC(C)(C)N3CCOCC3)no2)c(Cl)c1 | -31.8%
CC(C)CNC(=O)c1cc([N+](=O)[O-])ccc1N1CCOCC1 | 4.47%
COc1ccccc1C(c1nnnn1C(C)C)N1CCN(C(=O)c2ccco2)CC1 (stereo not shown) | 1.24%
O=C(CN1CCN(S(=O)(=O)c2cccc(Cl)c2)CC1)N1CCCCC1 | -24.8%
Nc1nc(N2CCN(c3ccccc3)CC2)n[nH]1 | 4.2%
Cc1ccc(CNC(=O)c2cc(-c3ccccc3)nn2CC2CC(c3cccc([N+](=O)[O-])c3)=NO2)cc1 (stereo not shown) | -8.09%
C/C(=N/NC(=O)c1ccco1)c1cccc(NC(=O)c2ccc(C)s2)c1 | 1.1%
COc1ccc(/C=C/c2c([N+](=O)[O-])c(=O)n(C)c(=O)n2C)c(OC)c1OC | 13%
CCOc1ccccc1Nc1nc(N)nc(CN2CCCCC2C)n1 (stereo not shown) | -50%
CC(Sc1nc(N)cc(=O)[nH]1)C(=O)Nc1sc2c(c1C#N)CCCC2 (stereo not shown) | 1.55%
COc1ccc(-c2nc3ccccc3n2Cc2ccc(C)cc2)cc1 | -6.29%
Cc1ccc(CC(=O)N2CCN(c3ccc([N+](=O)[O-])cc3)CC2)cc1 | -62.1%
O=c1c(C=NCCCO)c(-c2ccccc2)[nH]n1-c1nc2ccccc2s1 | -72.6%
O=c1[nH]nc(Cc2ccc(Cl)cc2)c2ccccc12 | 8.04%
COc1ccc(NC(=O)c2ccc3ccccc3c2)cc1 | 11%
CCOC(=O)c1ccc(NC2c3ccccc3C(=O)N2c2ccccn2)cc1 (stereo not shown) | 9.93%
COc1cc(CNCCCN2CCOCC2)cc(Br)c1OCc1ccc(Cl)cc1.Cl | -35.5%
COc1ccc(C2=NOC(Cn3nc(C(=O)NCc4ccc(OC(F)(F)F)cc4)cc3-c3ccccc3)C2)cc1 (stereo not shown) | -3.95%
CCCCn1c(O)c(C(CC)=NCc2ccco2)c(=O)[nH]c1=O | -35.4%

Compound | hERG current change (%, negative = inhibition) at 10uM
COc1cc(OC)cc(C(=O)N2CCN(c3ccccc3F)CC2)c1 | -11.6%
Cc1ccc(-n2c(SCC(=O)Nc3ccc4c(c3)OCO4)nnc2-c2ccoc2C)cc1 | -42.2%
CC1CCN(C(=O)COC(=O)c2cc(Cl)cc(Cl)c2N)CC1 | -19.9%
CC(C)(C)c1cc(NC(=O)CSc2nnc(NCc3ccccc3)s2)n(-c2ccccc2)n1 | -50.1%
COc1cc(C(=O)OCC(=O)NC(=O)C2CCCCC2)ccc1OC(F)F | 15.8%
Cc1c(C(=O)NCCN2C(=O)S/C(=C\c3cccnc3)C2=O)cccc1[N+](=O)[O-] | -45.1%
Cc1cn2c(-c3ccncc3)nnc2s1 | 7.96%
COCCn1c(SCC(=O)Nc2ccc(Cl)cn2)nc2ccccc21 | -32.1%
COc1cccc(C(C(=O)NC2CCCC2)N(C(=O)c2ccco2)c2ccc(NC(C)=O)cc2)c1OC (stereo not shown) | -64%
COCC(=O)N(CCc1ccc(OC)cc1)Cc1nc2ccccc2c(=O)[nH]1 | -2.83%
COc1ccc(/C=N/N2CCOCC2)cc1Cn1nc(C)c([N+](=O)[O-])c1C | -10.8%
C=CCNC(=O)c1ccccc1NS(=O)(=O)c1ccc(SC)cc1 | -6.5%
Cc1sc(N)c(C(=O)c2ccccc2Cl)c1C | 3.8%
Cc1cccc(NCc2nc3ccccc3n2Cc2ccccc2)c1 | -13.1%
Cc1[nH]c2ccc(OC(F)(F)F)cc2c1CCNCc1cccc([N+](=O)[O-])c1 | -25.4%
CCOC(=O)c1c[nH]c2c(C)cc(C)cc2c1=O | -0.349%
O=C(NCc1ccco1)c1cc([N+](=O)[O-])ccc1N1CCOCC1 | -25.4%
COc1ccc(CN2CC(C(=O)NCCCOC(C)C)CC2=O)cc1 (stereo not shown) | 0.406%
CC(C)Nc1nnc(SCC(=O)/C=C2\N(C)c3ccccc3C2(C)C)s1 | -65.1%
CCCCCCCCCCOC(=O)Cn1c(COc2ccc(C)cc2)[n+](C)c2ccccc21.[Cl-] | -74.9%
Cc1ccc2c(CN3CCC(C)CC3)cc(=O)oc2c1 | -50%
O=S(=O)([O-])CCC[N+]1(CC#Cc2ccccc2)CCCCC1 | 33.8%

Compound | hERG current change (%, negative = inhibition) at 10uM
COc1ccc(C(=O)C(C)N(C(=O)c2ccc(Cl)cc2Cl)N2C(=O)C3C4C=CC(C4)C3C2=O)cc1 (stereo not shown) | 0.401%
CCCCn1c(NC(=O)c2ccco2)c(C(=O)OCC)c2nc3ccccc3nc21 | -42.1%
COc1ccc(CC(=O)Nc2cccc(-c3ccc4nnc(C)n4n3)c2)cc1 | -54.1%
N/C(=N\OC(=O)CC1CCCCC1)c1cccc([N+](=O)[O-])c1 | -6.21%
CCN1CCCCC(=N/O)/C(=N/O)CCCC1 | 25.5%
COC(=O)c1cc(NC(=O)CN(c2ccccc2OC)S(=O)(=O)c2ccccc2)ccc1Cl | 1.44%
CCN(C(=O)CSc1nc2ccccc2c(=O)n1-c1ccc(C)cc1)C1CCS(=O)(=O)C1 (stereo not shown) | -11.6%
NS(=O)(=O)c1cc2c(cc1Cl)NCNS2(=O)=O | -12.3%
O=C(COc1cccc(F)c1)NNC(=O)Cc1ccc(S(=O)(=O)N2CCOCC2)s1 | -11.9%
CC(NCc1ccc(Cl)cc1)C(O)c1ccccc1.Cl (stereo not shown) | 0.613%
O=C1C=C(c2ccc3ncccc3c2)C[C@@H](c2ccc(Cl)cc2)C1 | -3.34%
CCOC(=O)CN1C(=O)SC(Nc2ccc(C)cc2)C1=O (stereo not shown) | 27.1%
COc1cccc(Nc2c([N+](=O)[O-])cncc2[N+](=O)[O-])c1 | -2.64%
COc1ccc(C(=O)N2CCCN(C)CC2)c(OC)c1 | -5.24%
CN(Cc1ccc(F)cc1)C(=O)c1cccc(NS(=O)(=O)c2ccccc2)c1 | -13.4%
N=c1c(C(=O)NCc2ccco2)cc2c(=O)n3ccccc3nc2n1CCc1ccccc1 | -76.7%
CN(CC1COCCO1)C(=O)c1cc(COc2c(F)cccc2F)on1 (stereo not shown) | 6.62%
Cc1nc2c3cc(Cl)ccc3n(CCN3CCCCC3)c2s1.Cl | -70%
COCC(O)CSc1c([N+](=O)[O-])nc(C)n1Cc1ccc(OC)c([N+](=O)[O-])c1 (stereo not shown) | -2.82%
COc1ccc(C)cc1Nc1n[n+](-c2ccccc2)c(-c2cc(OC)c(OC)cc2Br)s1.[Cl-] | -48.9%
CCN(CC)S(=O)(=O)c1ccc(Cl)c(C(=O)Nc2cccnc2)c1 | -55.8%
Cc1ccc(CSCCNC(=O)CSCc2ccc([N+](=O)[O-])cc2)cc1 | -71.4%
